Results published in PubChem BioAssay (NCATS).
Several values for one entry are separate records, joined by “and”; a condition that tells them apart may be missing. Identical values can stand only once. Results filed as inconclusive are left out. A structure can be active in one record and inactive in another. Activity calls are given as the source filed them. Unless noted, the call rests on the fitted dose curve; in most records, active means well fitted curve in the direction sought with a large enough effect; inconclusive means small, poorly fitted or top-dose-only effect, or another doubt; inactive means no such curve, though single readings can be large; an effect the other way counts as inactive or inconclusive.

How the values were obtained:
[1] = Primary qHTS for small molecule stabilizers of the endoplasmic reticulum resident proteome: Secreted ER Calcium Modulated Protein (SERCaMP) assay (AID 1508630); further: on the % scale 0 is the no-effect control and ±100 the full control effect
Outline: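 GLuc-SERCaMP-expressing SH-SY5Y cells, pretreated 16 h with compound, are challenged with thapsigargin to empty ER calcium stores; after 4 h, coelenterazine is added directly to the medium and luminescence is imaged.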

[2] = A High-Content qHTS Against Drug Library for the Identification of Small Molecules that Inhibit DYT1 Early Onset Primary Dystonia-Associated Cell Pathology (AID 1645839; calls by dose curve)
Outline: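 Readout: %pathology, the punctate EGFP-TorsinA distribution from imaging, as the primary channel and cell count as the toxicity counterscreen. HEK293 Flp-In cells expressing delE TorsinA were induced with tetracycline and treated with compound for 48 h.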

[3] = biological target: Cytochrome P450 2C9 (Homo sapiens) (UniProt P11712); assay: Cytochrome P450 family 2 subfamily C member 9 (CYP2C9) small molecule antagonists: luciferase biochemical (cell-free) qHTS assay (AID 1645842; active means well fitted curve in the direction sought with a large enough effect in the repeat runs; an effect the other way counts as inactive or inconclusive; further: nearly all actives have a fitted effect of over 55% in size; further: potency means the concentration at half of the fitted maximal effect; on activity change, negative = inhibition: on the % scale 0 is the no-effect control and ±100 the full control effect)
Outline: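 Luminescence, after 20 min with luciferin detection reagent, reflected CYP2C9 turnover during a 1 h NADPH-driven reaction at 37C. Enzyme-substrate mix contained 0.4% bovine serum albumin and was preincubated with compound 10 min at room temperature.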

[4] = Confirmatory qHTS to identify inhibitors of SARS-CoV-2 cell entry (AID 1645844; calls by dose curve; further: potency means the concentration at half of the fitted maximal effect; nearly all actives have a fitted effect of over 45% in size)
Outline: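 HEK293-ACE2 cells (Expi293F stably expressing human ACE2) were pretreated with compounds for 1 hr at 37C, then infected with MLV-based particles carrying Wuhan-Hu-1 spike (C-terminal 19-aa truncation). Luciferase luminescence read after 48 hr; normalized to spike PP (100%) and bald PP (0%).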

[5] = Primary qHTS for inhibitors of nuclear receptor binding SET domain protein 2 (NSD2) in an isogenic RCH-ACV NSD2 p.E1099K mutant (9B) (AID 1645876); further: nearly all actives have a fitted effect of over 70% in size; further: potency means the concentration at half of the fitted maximal effect
[6] = Primary qHTS for inhibitors of nuclear receptor binding SET domain protein 2 (NSD2) in an RCH-ACV wild type WT cells (2C) (AID 1645877); further: nearly all actives have a fitted effect of over 70% in size; further: potency means the concentration at half of the fitted maximal effect
[7] = biological target: Cytochrome P450 2D6 (Homo sapiens) (UniProt P10635); assay: Cytochrome P450 family 2 subfamily D member 6 (CYP2D6) small molecule antagonists: luciferase biochemical (cell-free) qHTS assay (AID 1645840; active means well fitted curve in the direction sought with a large enough effect in the repeat runs; an effect the other way counts as inactive or inconclusive; further: nearly all actives have a fitted effect of over 55% in size; further: potency means the concentration at half of the fitted maximal effect)
Outline: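 P450-Glo luminescent screen: recombinant CYP2D6 enzyme–proluciferin substrate mix preincubated with compound 10 min at room temperature, then NADPH regeneration added for 1 h at room temperature. Detection reagent added for 20 min; luciferin light read as relative luminescence units.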

[8] = Cytotoxicity counterscreen for inhibitors of SARS-CoV-2 cell entry (AID 1645845; calls by dose curve; further: nearly all actives have a fitted effect of over 50% in size)
Outline: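 Expi293F/hACE2 cells seeded overnight; cpd pin-transferred in DMSO, 1 h preincubation, + media, 48 h 37 C 5% CO2; ATPLite 1step luminescence; normalized to cells and no cells.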

[9] = Primary qHTS to identify inhibitors of SARS-CoV-2 cell entry (AID 1645846; calls by dose curve; further: nearly all actives have a fitted effect of over 45% in size); settings: activity change, negative = inhibition: at 57.1 µM (top of the series) unless noted
Outline: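 Using luciferase-reporting pseudoviruses carrying Wuhan-Hu-1 spike, the screen tracks entry into stably ACE2-expressing cells over 48 hr. Activity is expressed relative to spike particles versus particles lacking any fusion protein.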

[10] = biological target: Cytochrome P450 3A4 (Homo sapiens) (UniProt P08684); assay: Cytochrome P450 family 3 subfamily A member 4 (CYP3A4) small molecule antagonists: luciferase qHTS assay (AID 1645841; active means well fitted curve in the direction sought with a large enough effect in the repeat runs; an effect the other way counts as inactive or inconclusive; further: nearly all actives have a fitted effect of over 45% in size; further: potency means the concentration at half of the fitted maximal effect)
Outline: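 P450-Glo CYP3A4 enzyme with proluciferin substrate was preincubated with DMSO-dissolved compounds for 10 min at room temperature. NADPH regeneration solution started a 1 h reaction. Detection reagent stopped it, and luminescence was read after 20 min.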

Papain (Carica papaya) = Papain (Carica papaya) (UniProt P00784); assay: Primary qHTS assay for inhibitors of the protease papain (AID 1645873);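 further: papain turnover of Z-FR-AMC read as the AMC fluorescence gain over 10 min; on the % scale 0 is the no-effect control and ±100 the full control effect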
[11] = Cell Viability qHTS for small molecule stabilizers of the endoplasmic reticulum resident proteome (AID 1508629); settings: cell viability counter-screen, 100 nM thapsigargin for final 4 h;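 further: human SH-SY5Y neuroblastoma cells carrying the GLuc-SERCaMP reporter; compound exposure about 46 h in total before the viability read; on the % scale 0 is the no-effect control and ±100 the full control effect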

Sequence of Cytochrome P450 2D6 (Homo sapiens) (P10635 whole entry, looked up): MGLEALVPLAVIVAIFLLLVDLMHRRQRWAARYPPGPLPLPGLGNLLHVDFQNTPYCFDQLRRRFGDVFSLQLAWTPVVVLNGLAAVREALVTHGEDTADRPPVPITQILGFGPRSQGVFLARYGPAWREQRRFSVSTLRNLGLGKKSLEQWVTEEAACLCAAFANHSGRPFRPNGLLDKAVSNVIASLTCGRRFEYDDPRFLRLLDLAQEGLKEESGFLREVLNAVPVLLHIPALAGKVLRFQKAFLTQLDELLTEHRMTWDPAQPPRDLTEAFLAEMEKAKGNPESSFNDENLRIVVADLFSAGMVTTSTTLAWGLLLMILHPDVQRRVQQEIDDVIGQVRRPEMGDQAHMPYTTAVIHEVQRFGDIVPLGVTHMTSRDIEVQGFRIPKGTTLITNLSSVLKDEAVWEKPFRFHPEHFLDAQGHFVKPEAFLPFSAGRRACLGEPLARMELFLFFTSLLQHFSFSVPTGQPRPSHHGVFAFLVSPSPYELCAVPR
Sequence of Cytochrome P450 2C9 (Homo sapiens) (P11712 whole entry, looked up): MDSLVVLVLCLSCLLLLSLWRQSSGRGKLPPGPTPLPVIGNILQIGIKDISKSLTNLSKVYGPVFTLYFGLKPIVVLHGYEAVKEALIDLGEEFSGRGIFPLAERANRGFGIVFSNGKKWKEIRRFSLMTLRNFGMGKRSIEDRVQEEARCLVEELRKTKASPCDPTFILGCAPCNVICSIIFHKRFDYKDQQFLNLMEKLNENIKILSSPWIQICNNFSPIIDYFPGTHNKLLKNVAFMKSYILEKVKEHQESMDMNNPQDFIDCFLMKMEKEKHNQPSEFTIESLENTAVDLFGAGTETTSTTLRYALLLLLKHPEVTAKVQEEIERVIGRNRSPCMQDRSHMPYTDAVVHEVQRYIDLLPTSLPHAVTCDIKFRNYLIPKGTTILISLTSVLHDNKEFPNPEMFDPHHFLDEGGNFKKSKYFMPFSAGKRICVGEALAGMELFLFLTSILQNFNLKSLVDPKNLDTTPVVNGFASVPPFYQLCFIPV
Sequence of Cytochrome P450 3A4 (Homo sapiens) (P08684 whole entry, looked up): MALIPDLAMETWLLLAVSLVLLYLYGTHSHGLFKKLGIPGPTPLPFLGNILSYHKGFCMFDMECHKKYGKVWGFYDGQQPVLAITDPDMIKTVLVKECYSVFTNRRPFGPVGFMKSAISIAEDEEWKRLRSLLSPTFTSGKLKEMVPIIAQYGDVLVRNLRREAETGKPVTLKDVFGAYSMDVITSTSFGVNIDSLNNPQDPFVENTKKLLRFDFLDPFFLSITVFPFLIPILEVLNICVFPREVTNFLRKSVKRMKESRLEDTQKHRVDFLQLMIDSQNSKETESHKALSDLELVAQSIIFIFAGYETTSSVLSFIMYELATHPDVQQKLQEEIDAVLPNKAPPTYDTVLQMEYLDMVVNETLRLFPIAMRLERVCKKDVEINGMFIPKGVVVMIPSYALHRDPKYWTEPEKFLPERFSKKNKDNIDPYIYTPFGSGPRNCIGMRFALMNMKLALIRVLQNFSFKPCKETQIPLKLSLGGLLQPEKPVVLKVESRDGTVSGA
Sequence of Papain (Carica papaya) (P00784 whole entry, looked up): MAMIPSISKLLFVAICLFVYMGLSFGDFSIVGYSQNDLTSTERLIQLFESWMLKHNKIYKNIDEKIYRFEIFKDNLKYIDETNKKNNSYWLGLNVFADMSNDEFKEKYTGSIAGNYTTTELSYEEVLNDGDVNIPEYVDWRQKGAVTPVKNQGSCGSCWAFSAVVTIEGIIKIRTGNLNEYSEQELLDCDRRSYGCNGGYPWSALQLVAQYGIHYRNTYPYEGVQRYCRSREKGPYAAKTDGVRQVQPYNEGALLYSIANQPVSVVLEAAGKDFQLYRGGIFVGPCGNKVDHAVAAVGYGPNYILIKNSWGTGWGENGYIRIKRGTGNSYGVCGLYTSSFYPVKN

COc1cccc2c1C(=O)c1c(O)c3c(c(O)c1C2=O)C[C@@](O)(C(=O)CO)CC3OC1CC(N2CCOC(OC)C2)C(O)C(C)O1 (stereo partly specified)
active: Potency [3] 3.47 µM | Potency [4] 0.0482 µM | Potency [5] 4.7 nM | Potency [6] 0.0033 µM
inactive: Potency [1] | outcome [2]

C[C@]12CCC(=O)C=C1CC[C@@H]1[C@H]3CC[C@](C)(O)[C@@]3(C)CC[C@@H]12
inactive: Potency [1] | outcome [2]
active: Potency [7] 43.5 µM | Potency [3] 42.6 µM | Potency [5] 34700 nM | Potency [6] 21.9 µM

C[N+]1(CCF)[C@@H]2CC[C@H]1CC(OC(=O)C(O)(c1ccccc1)c1ccccc1)C2 (stereo partly specified)
active: Potency [7] 15.5 µM
inactive: Potency [1] | outcome [2] | Potency [3] | Potency [8] | Potency [5] | Potency [6]

CN1C(=O)COc2c(C(=O)NC3CN4CCC3CC4)cc(Cl)cc21 (stereo unspecified)
-14.3%: activity change, negative = inhibition [9]
inactive: Potency [1] | outcome [2] | Potency [7] | Potency [3] | Potency [8] | Potency [5] | Potency [6]

c1ccc2c(c1)sc1ccccc12
inactive: Potency [1] | outcome [2] | Potency [7] | Potency [3] | Potency [8] | Potency [5] | Potency [6]
-6.22%: activity change, negative = inhibition [9]

Nc1nc(N)nc(NC2CC2)n1
inactive: Potency [1] | outcome [2] | Potency [10] | Potency [3] | Potency [5] | Potency [6]

C[C@]12CCC(=O)C=C1CC[C@@H]1[C@@H]2CC[C@]2(C)C(=O)CC[C@@H]12
inactive: Potency [1] | outcome [2] | Potency [7] | Potency [10] | Potency [3] | Potency [8] | Potency [9]

CN1C(=O)CCS(=O)(=O)C1c1ccc(Cl)cc1 (stereo unspecified)
inactive: Potency [1] | outcome [2] | Potency [7] | Potency [3] | Potency [8] | outcome (Papain (Carica papaya)) | Potency [5] | Potency [6]
-18.3% and 4.93%: activity change, negative = inhibition [9]

CN1C(=O)NC(=O)C(C)(C2=CCCCC2)C1=O (stereo unspecified)
3.11%: activity change, negative = inhibition [9]
inactive: Potency [1] | outcome [2] | Potency [7] | Potency [3] | Potency [8] | Potency [5] | Potency [6]

COP(=S)(OC)SCN1C(=O)c2ccccc2C1=O
inactive: Potency [1] | outcome [2] | Potency [8] | Potency [9]
active: Potency [7] 15.5 µM | Potency [3] 0.776 µM

CCc1cc2c(s1)-n1c(C)nnc1CN=C2c1ccccc1Cl
inactive: Potency [1] | outcome [2] | Potency [7] | Potency [3] | Potency [8]

NC(=O)c1cc([N+](=O)[O-])cc([N+](=O)[O-])c1
active: Potency [10] 9.65 µM
inactive: Potency [1] | outcome [2] | Potency [3] | Potency [8] | Potency [5] | Potency [6]
-10.7%: activity change, negative = inhibition [9]

CCCOC(=O)c1cncn1C(C)c1ccccc1 (stereo unspecified)
inactive: Potency [1] | outcome [2] | Potency [7] | Potency [5] | Potency [6]
active: Potency [3] 13.8 µM

COc1cccc([C@@]2(O)CCCC[C@@H]2CN(C)C)c1
inactive: Potency [1] | outcome [2] | Potency [10] | Potency [3] | Potency [5] | Potency [6]

CC(C)(C)NCC(O)c1ccccc1Cl (stereo unspecified)
active: Potency [7] 12.3 µM
inactive: Potency [1] | outcome [2] | Potency [3] | Potency [8] | Potency [9] | outcome (Papain (Carica papaya)) | Potency [5] | Potency [6]

CCCCC/C=C\C/C=C\C/C=C\C/C=C\CCCC(=O)NCC(=O)O
inactive: Potency [1]

C=CCN1C[C@H](C)N([C@H](c2ccc(C(=O)N(CC)CC)cc2)c2cccc(OC)c2)C[C@H]1C
inactive: Potency [1] | outcome [2] | Potency [3] | Potency [5] | Potency [6]
active: Potency [7] 2.45 µM

CCN[C@@H](C)Cc1cccc(C(F)(F)F)c1
inactive: Potency [1] | outcome [2] | Potency [3] | Potency [5] | Potency [6]
active: Potency [7] 2.75 µM

CCCCCCC(=O)CCCCCC/C=C/C[C@@H](O)[C@H](O)[C@@](N)(CO)C(=O)O
inactive: Potency [1] | outcome [2] | Potency [7] | Potency [3] | Potency [5] | Potency [6]

NNc1ccccc1
inactive: max response [11] -1.1% | Potency [3]

CCC(C)(C)c1ccc(O)cc1
inactive: Potency [1] | outcome [2] | Potency [7] | Potency [5]

O=C(N/N=C/c1ccc([N+](=O)[O-])o1)c1cc([N+](=O)[O-])cc([N+](=O)[O-])c1O
inactive: Potency [1] | outcome [2] | Potency [3]

CC(Cc1ccccc1)N(C)Cc1ccco1 (stereo unspecified)
inactive: Potency [1] | outcome [2] | Potency [3] | Potency [5] | Potency [6]
active: Potency [7] 2.45 µM

ClCCN1CCCC1
inactive: Potency [1] | outcome [2] | Potency [7] | Potency [3] | Potency [5] | Potency [6]

CC(C(=O)c1ccccc1)N(C)C (stereo unspecified)
inactive: Potency [1] | outcome [2] | Potency [3]

CCOC(=O)CC(SP(=S)(OC)OC)C(=O)OCC (stereo unspecified)
inactive: Potency [1] | outcome [2] | Potency [6]
active: Potency [3] 1.3 µM and 1.74 µM
2.11%: activity change, negative = inhibition [9]
30.6 µM (active) and inactive: Potency [5]
39.9 µM (active) and inactive: Potency [7]

CCN(CC)C(=O)[C@@H]1C=C2c3cccc4[nH]cc(c34)C[C@H]2N(C)C1
inactive: Potency [1]
